Screens (PubChem)
ELG1 DNA repair – blocks ELG1-dependent DNA repair in HEK293T cells; HEK293T ELG1-luciferase reporter, luminescence, 16 h; DNA damage induced by 5-fluorouridine; Potency, µM (titrated, usually from 46.1 µM), without a hit: at the top dose activity change, negative = inhibition, most hits filed as inhibitors; hit rate 2.3% among 330,000; further: on the % scale 0 is the no-effect control and ±100 the full control effect; nearly all actives have a fitted effect of over 55% in size
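Cells (2,000 per well) received 5-fluorouridine plus test compound or DMSO and were incubated 16 hr at 37 °C, 5% CO2. Luciferase activity was read by luminescence 30 min after ONE-Glo addition; signal suppression marked inhibition of damage-induced ELG1 function.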
SMN2 splice enh – enhancers of SMN2 splice variant expression | HEK293 SMN2-luciferase splicing reporter, luminescence, 30-36 h | Potency, µM (top dose mostly 46.1 µM), for the others: at the highest dose activity change, positive = activation, hits mostly activators | hit rate 2.8% among 210,000 | AID 1458; further: % of control where 0% means no effect; nearly all actives have a fitted effect of over 55% in size
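qHTS luciferase splicing reporter: luminescence rises when SMN2 exon 7 is included in transfected HEK293 cells. Compound exposure lasted 30-36 h at 37C, with 4.5 mM final sodium butyrate as control, followed by a ONE-Glo read.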
FLuc modulator – inhibits or activates purified firefly luciferase, miR-21 counter-screen; Potency, µM (doses to about 57.5 µM), inactives show at the top dose activity change, negative = inhibition, actives largely listed as inhibitors; P08659; hit rate 6.9% among 360,000; purified FLuc, Km substrates, luminescence inhibition;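 further: plate controls were vehicle for no effect and reference inhibitor for full effect; nearly all actives have a fitted effect of over 55% in size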
Target sequence (P08659 whole entry, looked up): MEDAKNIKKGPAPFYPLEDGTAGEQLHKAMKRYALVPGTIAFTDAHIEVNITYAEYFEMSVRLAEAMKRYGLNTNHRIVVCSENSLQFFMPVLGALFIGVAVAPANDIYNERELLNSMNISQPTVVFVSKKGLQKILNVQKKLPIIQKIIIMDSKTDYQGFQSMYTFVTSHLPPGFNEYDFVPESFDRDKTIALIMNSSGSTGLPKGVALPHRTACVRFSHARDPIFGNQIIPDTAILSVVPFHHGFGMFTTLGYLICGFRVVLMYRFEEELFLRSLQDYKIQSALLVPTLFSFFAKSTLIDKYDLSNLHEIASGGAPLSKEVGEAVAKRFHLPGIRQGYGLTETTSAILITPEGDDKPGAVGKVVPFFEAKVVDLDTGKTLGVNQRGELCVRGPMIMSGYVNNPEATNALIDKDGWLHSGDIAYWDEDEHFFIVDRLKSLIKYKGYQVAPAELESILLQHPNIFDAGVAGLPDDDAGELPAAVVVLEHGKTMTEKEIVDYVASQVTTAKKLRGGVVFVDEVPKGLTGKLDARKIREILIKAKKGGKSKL
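Purified P. pyralis luciferase, 10 nM final, with Km-level 10 uM D-luciferin and 10 uM ATP in 50 mM Tris acetate pH 7.5, 10 mM Mg acetate, 0.01% Tween-20, 0.05% BSA; 6-point qHTS titration about 60 µM downward; luminescence read.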
Rab9 promoter act – activators of Rab9 promoter | Huh7 Rab9 promoter-luciferase reporter, luminescence, 24 h | Potency, µM (series often up to 9.22 µM), for the others: at the top dose activation, negative = inhibition, usual class: activators | hit rate 2.8% among 320,000; further: % of control where 0% means no effect; nearly all actives have a fitted effect of over 60% in size
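Luciferase signal after 10 min detection reagent at ambient indicates Rab9 promoter upregulation; stably transfected Huh7 cells were treated 24 h with compound in DMSO at 37 °C, 5% CO2.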
ELG1 genotox – genotoxicity induction in ELG1-luciferase HEK293T cells | HEK293T ELG1-luciferase reporter, luminescence, 16 h | Potency, µM (top dose mostly 46 µM), without a hit: at the highest dose activity change, positive = activation, most hits filed as activators | hit rate 1.3% among 330,000 | AID 504466; further: % of control where 0% means no effect; nearly all actives have a fitted effect of over 60% in size
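HEK293T cells expressing luciferase-tagged ELG1 were treated with compound or DMSO for 16 hr at 37°C. Luciferase activity was then read after 30 min with ONE-Glo at room temperature; rising signal flags genetic stress.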
NPC1 promoter act – activators of NPC1 promoter; Huh7 NPC1 promoter luciferase reporter, 24 h; Potency, µM (titrated, usually from 9.22 µM), for inactives: at the highest dose activation, hits mostly activators; hit rate 2.4% among 320,000; AID 485313; further: % of control where 0% means no effect; nearly all actives have a fitted effect of over 60% in size
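Huh7 cells stably carrying NPC1 promoter–luciferase, plated in Opti-MEM with 10% FBS for 2 h, were exposed to compound in DMSO for 24 h at 37 °C; luciferase reagent was added for 10 min and luminescence read.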
* = called active by the depositor; ? = inconclusive; . = no result shown; [ ] = remark or other dose. Hits are enriched below; roughly 9.2% of the tested compounds scored in any of these assays. The call rests on the fitted dose curve; in most records, active means well fitted curve in the direction sought with a large enough effect; inconclusive means small, poorly fitted or top-dose-only effect, or another doubt; inactive means no such curve, though single readings can be large; an effect the other way counts as inactive or inconclusive. Potency means the concentration at half of the fitted maximal effect.

SMILES | ELG1 DNA repair | SMN2 splice enh | FLuc modulator | Rab9 promoter act | ELG1 genotox | NPC1 promoter act
O=C1N[C@@]2(CN3CCC2CC3)C(=O)N1CN(Cc1ccccc1)c1ccccc1 | . | 2%[9.22 µM] | . | . | . | .
CC(C)CCn1c(N2CCN(c3cccc(Cl)c3)CC2)nc2c1c(=O)[nH]c(=O)n2C | 15µM* | -12% | 3% | 0% | -3% | 1%
C[C@@H]1CC([C@H](O)CC2CC(=O)NC(=O)C2)C(=O)[C@@H](C)C1 (some centres undefined) | . | -89% | . | . | . | .
Cc1ccc2nc(NC(=O)c3cccn(Cc4ccccc4F)c3=O)sc2c1 | . | . | 6% | . | . | .
Cc1ccc(N=Cc2c(O)n(C)c(=O)n(C)c2=O)cc1 | 25% | . | 12µM* | 24% | 2% | 19%
Cc1ccc(NC(=O)CN2C(=O)CN=C(c3ccccc3)c3cc(Cl)ccc32)cc1 | 7.3µM* | -51% | 10% | -2% | -27% | 1%
O=C(O)C[C@H]1OCC=C2CN3CC[C@@]45C6=CC(=O)C(=O)C([N+](=O)[O-])=C6N[C@H]4[C@H]1[C@H]2C[C@@H]35 | . | -15%[9.22 µM] | . | . | . | .
COCCCOc1ccnc(CS(=O)c2nc3ccccc3[nH]2)c1C (centres undefined) | ? | . | ? | 2.8µM* | 14% | 3.2µM*
O=C(C1CCN(c2nc3ccc(Br)cc3s2)CC1)N1CCC2(CC1)OCCO2 | ? | -77% | 13µM* | -12% | ? | -2%
O.O.[NH-]C1(C(=O)O)CCCC1.[NH-]C1(C(=O)O)CCCC1.[Ni+2] | . | 8%[9.22 µM] | . | . | . | .
COC(=O)c1ccc(CC(C(=O)c2ccccc2)N(C)C)cc1 (centres undefined) | ? | . | 15µM* | ? | ? | ?
CN1C(=O)C(=Cc2c(OCc3cnc(Cl)s3)ccc3ccccc23)C(=O)N(C)C1=O | -2% | 3% | 19µM* | ? | ? | 22%
COc1ccc(N2C(=O)CC(N3CCC(n4c(=O)[nH]c5ccccc54)CC3)C2=O)cc1 (centres undefined) | 0% | -5% | 0% | -5% | 2% | 6%
CN(C)C(=O)Oc1ccc(-c2nnco2)cc1 | 30% | -5% | -12% | -3% | -5% | 1%
CC(C)C[C@H]1C(=O)N2CCC[C@H]2[C@]2(O)O[C@](NC(=O)[C@@H]3C=C4c5cccc6[nH]c(Br)c(c56)CC4N(C)C3)(C(C)C)C(=O)N12 (some centres undefined) | 18µM* | -66% | 1% | -4% | -3% | -5%
CCC(=NCc1cc(OC)cc(OC)c1)c1c(O)n(C)c(=O)n(C)c1=O | 21µM* | -45% | 8% | -25% | -17% | -6%
CCCCn1c(O)c(C(C)=NCc2cccnc2)c(=O)[nH]c1=O | 0% | . | -1% | -1% | 0% | -2%
Clc1ccc(C(c2ccccc2Cl)C(Cl)(Cl)Cl)cc1 (centres undefined) | . | -1% | . | . | . | .
CC(=NCc1ccc2c(c1)OCO2)c1c(O)n(C)c(=O)n(C)c1=O | ? | -33% | 2% | -5% | -9% | 1%
Cc1ccc(-n2c(/C=C/c3ccc4c(c3)OCO4)nc3ccccc3c2=O)cc1 | 18µM* | -12% | -20% | -3% | -5% | 0%
CCCOC(=O)c1c(N)n(Cc2cccs2)c2nc3ccccc3nc12 | 21µM* | -5% | 4% | 1% | -12% | -3%
Cc1nn(-c2ccccc2)c(Cl)c1/C=N\NC(=O)c1cnccn1 | ? | ? | 6µM* | 22% | 14% | 16%
CCN1/C(=C\C=C\C2=[N+](CC)c3ccccc3C2(C)C)C(C)(C)c2ccccc21 | 2.3µM* | -70% | ? | -42% | -17% | -34%
N[C@H](Cc1c[nH]c2ccccc12)P(=O)(O)O | . | 1%[9.22 µM] | . | . | . | .
O=C1NC(=O)N(c2ccc3c(c2)OCO3)C(=O)/C1=C\c1ccsc1 | -3% | . | 24µM* | 2% | -1% | -4%
SMILES | ELG1 DNA repair | SMN2 splice enh | FLuc modulator | Rab9 promoter act | ELG1 genotox | NPC1 promoter act
COc1ccc(CN2C(=O)NC(=O)/C(=C\c3cc(OC)c(OC)c(OC)c3)C2=O)cc1 | ? | -42% | 19µM* | 0% | 5% | 1%
Cc1ccc(-c2nn3c(C)nnc3c3ccccc23)cc1S(=O)(=O)NCCO | ? | ? | 0% | 0% | ? | -1%
CCCCn1c(O)c(C(C)=NCc2cc(OC)cc(OC)c2)c(=O)[nH]c1=O | 23µM* | -10% | -1% | 2% | -14% | 0%
CC(=O)Nc1ccc(S(=O)(=O)N(C)CCOCc2ccccc2)cc1 | ? | -17% | 2% | -7% | -1% | 0%
CC12CC[C@H]3[C@@H](CCC4(O)C[C@H](O)CCC34/C=N/NC(=O)c3ccc(O)cc3)C1(O)CCC2C1=CC(=O)OC1 (some centres undefined) | 4% | . | 19µM* | -4% | -2% | -2%
Cc1ccc(NC(=O)c2cn(CCC#N)nc2-c2ccc3c(c2)OCCO3)c([N+](=O)[O-])c1 | 18µM* | 18% | -2% | -1% | -1% | -1%
Cc1ccc(N2C(=O)NC(=O)/C(=C\c3ccc([N+](=O)[O-])o3)C2=O)cc1 | -11% | -1% | 27µM* | -3% | -2% | 1%
O=S(=O)(c1ccc(F)c(F)c1F)N1CCN(c2ncnc3sccc23)CC1 | ? | . | . | . | -2% | .
CCOc1ccc(C(=O)Nc2nnc(S(=O)(=O)N(C)Cc3ccco3)s2)cc1 | ? | . | 0% | 3% | 0% | -2%
c1ccc2c(c1)CCNC2 | . | -6% | . | . | . | .
O=C(O)[C@H]1C2c3ccccc3C(c3ccccc32)[C@@H]1C(=O)NCC1CC1 | . | -3%[9.22 µM] | . | . | . | .
COc1cc2c(cc1OC)C(C(=O)N1CCC3(CC1)OCCO3)C(c1ccccc1F)N(C)C2=O (centres undefined) | 18µM* | 9% | 2% | 12% | -8% | -4%
Cc1ccc(C2(c3ccc(C)c(O)c3C)CCN(C)CC2)c(C)c1O | . | -5%[9.22 µM] | . | . | . | .
COP(=O)(OC)c1nc(-c2cccc3ccccc23)oc1N1CCCCC1 | ? | -20% | -9% | 1% | -9% | -3%
On1ccccc1=S | ? | . | 8.5µM* | -36% | -53% | -24%
COc1ccc(-n2c(O)c(/C(C)=N/Nc3ccccc3)c(=O)[nH]c2=O)cc1 | 7.3µM* | . | 2% | -2% | 5% | -3%
O=C(NCCSc1c(-c2ccc(F)cc2)[nH]c2ccccc12)c1ccc(S(=O)(=O)N2CCOCC2)cc1 | . | -37% | 3% | . | . | .
NC(Cc1ccccc1)c1nc2ccccc2[nH]1 (centres undefined) | ? | . | ? | 13% | 10% | 18%
